Screening results from PubChem BioAssay.
The list is not random: actives were taken first. Their share in the collection is about 3.5%.
FBW7 activator: human FBW7 E3 ligase activation, primary screen. normalized activity (activation), % at 26.1 µM. Q969H0. 0.13% of 650,000 active. AlphaScreen FBW7–phospho-cyclin E peptide binding, activator screen; in the data active = normalized activity above about 1.9%;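 also: purified mutant Fbw7 with reduced substrate affinity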
MITF primary: human MITF inhibition, primary screen | 0.91% of 650,000 active | inhibition, % at 2.6 µM | O75030 | AlphaScreen MITF homodimerization, bead proximity signal | AID 1259374; in the data active = inhibition above about 50%
TEAD-YAP block: TEAD-YAP interaction inhibition; HEK-TIYL cells, TEAD-Gal4/YAP UAS-luciferase luminescence; 1.4% of 640,000 active; inhibition, % at 9.12 µM; in the data active = inhibition above about 32%
GPR151 activ: activates the human receptor GPR151. PathHunter beta-arrestin GPR151 cells, luminescence. activation, % at 11.2 µM. 1% of 650,000 active. AID 1508602; in the data active = activation above about 4.9%
Target sequence (Q8TDV0 whole entry, looked up): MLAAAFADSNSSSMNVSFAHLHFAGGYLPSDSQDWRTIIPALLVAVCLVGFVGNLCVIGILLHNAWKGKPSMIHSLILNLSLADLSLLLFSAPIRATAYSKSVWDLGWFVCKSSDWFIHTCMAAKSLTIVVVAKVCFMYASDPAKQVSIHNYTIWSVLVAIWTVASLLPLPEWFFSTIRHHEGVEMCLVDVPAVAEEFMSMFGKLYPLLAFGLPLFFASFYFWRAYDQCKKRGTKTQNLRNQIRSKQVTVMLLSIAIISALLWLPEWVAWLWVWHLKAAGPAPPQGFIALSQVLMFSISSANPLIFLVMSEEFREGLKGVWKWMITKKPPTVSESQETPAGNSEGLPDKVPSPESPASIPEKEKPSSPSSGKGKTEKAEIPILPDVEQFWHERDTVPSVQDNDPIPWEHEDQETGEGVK
MITF inh conf: confirmation of human MITF inhibitors; AlphaScreen MITF homodimerization, biotin/His-MITF beads; shares compounds with MITF primary; 16% of 4,700 active; inhibition, % at 2.6 µM;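 active = inhibition above a cutoff derived from the DMSO control wells, cut at about 28% in these data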;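 also: inhibitors lower the bead chemiluminescence by keeping MITF from dimerizing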
AS interf ctr: AlphaScreen optical interference, counter-screen; 7.6% of 4,700 active; inhibition, % at 2.6 µM; AID 1259376; LysRS AlphaScreen counterscreen, signal interference, triplicate; shares compounds with MITF primary;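 active = inhibition above a cutoff derived from the DMSO control wells, cut at about 30% in these data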
Numbers stand for hits; n = inactive; x = not tested or not shown.

SMILES | FBW7 activator | MITF primary | TEAD-YAP block | GPR151 activ | MITF inh conf | AS interf ctr
CCN(CC)CC(O)CNCc1ccc(Cl)cc1 (configuration not stated) | n | 54 | n | n | n | n
O=C(NNC(=S)Nc1cccc([N+](=O)[O-])c1)c1ccccn1 | n | 115.4 | n | n | 115.6 | 100.3
COC(=O)C(C)CN1CCN(Cc2ccccc2)CC1 (configuration not stated) | n | 78 | n | n | n | n
Cc1cc(C2C(C#N)=C(N)N(c3ccccc3Cl)C3=C2C(=O)CC(c2ccccc2)C3)c(C)s1 (configuration not stated) | n | 56.8 | n | n | n | n
O=C(c1nc2ccc(Cl)cn2c1CNCCCn1cccn1)N1CCc2ccccc2C1 | n | n | n | n | x | x
CCOc1ccc(/C=N/NC(=O)c2ccccc2C)cc1 | n | n | n | n | x | x
O=C(CN1C(=O)C2(SCC(=O)N2c2ccc(F)cc2)c2ccccc21)NCCc1ccccc1 (configuration not stated) | n | n | n | n | x | x
O=C(Cc1cccs1)N1CCN(c2ccc(-c3ccccn3)nn2)CC1 | n | 68.2 | n | n | 51.4 | 100.5
CC(C)CC(=O)N1CCN(c2ccc(-c3ccccn3)nn2)CC1 | n | 125 | n | n | 114 | 101
COC(=O)c1ccc(NC(=O)CN2CCN(CC#N)CC2)cc1 | n | 71 | n | n | n | n
COC1(OC)N=C(N)C2(C#N)C(c3ccc(F)cc3)C12C#N (configuration not stated) | n | 55 | n | n | n | n
Cc1ccccc1CN1CCN(Cc2ccco2)CC1 | n | 72 | n | n | n | n
Cc1ccc(-c2csc(NC(=O)c3ccc(C#N)cc3)n2)cc1 | n | n | n | n | x | x
O=C(CNCc1ccccn1)NCc1ccc(Cl)cc1 | n | 74 | n | n | 31 | 100
c1ccc(-c2ccc(-c3ccccn3)nn2)nc1 | n | 86.0 | 43.8 | n | 98.7 | 100.6
O=C(NO)c1ccc(Br)s1 | n | n | n | n | x | x
Oc1ccc(CNc2ccccc2F)c2cccnc12 | n | 68 | n | n | 70 | 100
Cc1ccc(C(=O)Nc2c3c(nn2-c2ccccc2C)CSC3)cc1 | n | 71 | n | n | n | n
C=CCn1c(=O)c2c(nc3n(-c4ccccc4C)c(C)c(C)n23)n(C)c1=O | n | n | n | n | x | x
CCCCC[C@H](O)/C=C/[C@H]1C=CC(=O)[C@@H]1CCCCCCC(=O)NCCCCCNC(=O)CCCCC1SC[C@@H]2NC(=O)N[C@H]12 (some centres not stated) | x | 124 | x | n | 123 | 101
COc1ccccc1C(NC(=O)c1cc(OC)c(OC)c(OC)c1)c1cc(Cl)c2cccnc2c1O (configuration not stated) | n | n | n | n | x | x
COC(=O)c1c(NC(=O)/C=C/C(=O)O)sc2c1CCN(C(C)=O)C2 | n | 83 | n | n | n | n
COc1ccc(/C=C/C(=O)c2cccnc2)cc1OC | n | n | n | n | x | x
Cc1cc(C)n2c(SCC(C)(C)NS(=O)(=O)c3ccccc3)nnc2n1 | n | n | n | n | x | x
CC(=O)Nc1ccc(CNC2CCN(Cc3ccccc3)CC2)cc1 | n | 79 | n | n | n | n
SMILES | FBW7 activator | MITF primary | TEAD-YAP block | GPR151 activ | MITF inh conf | AS interf ctr
COc1ccccc1NC(=O)C(=O)N/N=C/c1ccc2c(c1)OCO2 | n | n | n | n | x | x
C/C(=N/NC(=O)CNS(=O)(=O)c1ccccc1)c1cccc(N)c1 | n | n | n | n | x | x
C[C@@H](c1ccccc1)n1c(=O)[nH]c2nc(-c3ccc(N4CCNCC4)cc3)cnc21 | n | n | n | n | x | x
Cc1ccc(N(CC(O)Cn2c3ccccc3c3ccccc32)S(=O)(=O)c2ccc(C)cc2)cc1 (configuration not stated) | n | n | n | n | x | x
CCNC(=O)Cn1nc(C)n2nc(-c3ccc(CC)cc3)cc2c1=O | n | n | n | n | x | x
CC1=C(C(=O)N2CCOCC2)C(c2ccccc2Cl)NC(=O)N1 (configuration not stated) | n | n | n | n | x | x
CCSc1nc2sccn2c(=O)c1C(=O)NCc1ccc(C)o1 | n | n | n | n | x | x
CN(C)CCCn1c(SCc2ccccc2)nnc1-c1ccncc1 | n | 73 | n | n | n | n
CCN1CCN(CCCOc2ccc(C#N)cc2)CC1 | n | 72.1 | n | n | n | n
CCOc1ccccc1Nc1nnc(SCC(=O)NC(=O)NC(C)C)s1 | n | n | n | n | x | x
CC(=O)Nc1ccc(CN2CCc3c(nc(N4CCCCC4)[nH]c3=O)C2)cc1 | n | n | n | n | x | x
CCC1=NN2C(=N)/C(=C/c3cc(Br)c(OCCOc4ccc(Br)cc4)c(OC)c3)C(=O)N=C2S1 | n | n | n | n | x | x
C=CCc1cccc(OC)c1OCCOCCn1ccnc1 | n | 54 | n | n | n | n
N#Cc1ccc(OCC(=O)OCc2ccc(Br)cc2)cc1 | n | n | n | n | x | x
CCOC(=O)c1c(C)c(C(=O)NCCCOC)c(C)n1C | n | n | n | n | x | x
CCN(CC)C(=S)SCc1cn2cccc(C)c2n1 | n | n | n | n | x | x
Nc1nonc1-c1nc2ccccc2n1Cc1ccncc1 | n | n | n | n | x | x
O=C(Cc1ccccc1)N/N=C/c1ccc(O)c(O)c1 | n | n | n | n | x | x
CCC(=O)c1ccccc1OCCCCn1cncn1 | n | 74 | n | n | n | n
CCCCCN(CCCCC)CC(=O)Nc1cc(C)nc2ccccc12 | n | 74 | n | n | n | n
Cc1[nH]c(=O)[nH]c1C(=O)CCCCC(=O)OCC(=O)Nc1ccc(S(N)(=O)=O)cc1 | n | 95 | n | n | 101 | 75
CC1(C)Cc2c(sc(NC(=O)c3ccc(Br)cc3)c2C#N)C(C)(C)N1 | n | n | n | n | x | x
Cc1cc(C(=O)CSc2nc(N)cc(=O)[nH]2)c(C)n1Cc1cccs1 | n | n | n | n | x | x
CCOc1cc(CN2CCN(CC3CC=CCC3)CC2)ccc1OC (configuration not stated) | n | 70 | n | n | n | n
CC(=O)c1ccc(NC(=O)C(C)Cl)cc1 (configuration not stated) | n | n | n | n | x | x
SMILES | FBW7 activator | MITF primary | TEAD-YAP block | GPR151 activ | MITF inh conf | AS interf ctr
Cn1c(=O)c2c(nc(Oc3cccc(/C=c4/sc5nc6ccccc6n5c4=O)c3)n2C)n(C)c1=O | n | n | n | n | x | x
O=C(C1=CCN(S(=O)(=O)c2ccccc2)CC1)N1CCc2ccccc21 | n | n | n | n | x | x
COc1ccc(CCNc2nc(NCCN3CCOCC3)nc3c2ncn3-c2ccsc2)cc1 | n | n | n | n | x | x
O=C1CC(c2ccc3c(c2)OCCO3)Oc2ccccc21 (configuration not stated) | n | n | n | n | x | x
C/C=C/c1ccc(OCCOCCNC(C)CC)c(OC)c1 (configuration not stated) | n | 70.3 | n | n | n | n
COc1ccc(NC(=O)NNC(=O)c2cc(C3CC3)nc3ccccc23)c(OC)c1 | n | 61 | n | n | n | n
CC1=NN(c2ccccc2)C(c2ccc(O)cc2)C1 (configuration not stated) | n | n | n | n | x | x
COc1ccc2nc(-c3ccc(NS(=O)(=O)c4cc(C)c(C)cc4C)cc3)cn2n1 | n | n | n | n | x | x
COc1ccc(C)cc1N(CC(=O)Nc1ccc(F)cc1F)S(C)(=O)=O | n | 52 | n | n | n | n
CCc1ccc(CN2CCC(C(=O)NCc3ccco3)CC2)cc1 | n | n | n | n | x | x
C1=CCC(CN2CCN(C3CCCCCC3)CC2)CC1 (configuration not stated) | n | 76 | n | n | n | n
